“And” between values parts separate entries of the source, which are not always exact repeats. Equal values may be shown once. The source made the active and inactive calls. Rule for the calls: active = hit-call score of the fitted dose curve at least 0.9, where 1 is the maximum; inactive = score below 0.9.
read-out: Collagen III, COL3A1 (gene 1281); assay: BSK_MyoF_CollagenIII: BioMAP Diversity Plus: MyoF Assay for Collagen III Biomarker Activity (AID 2284239); settings: primary human lung fibroblasts
Procedure: BSK_MyoF is a cell-based, multiplexed-readout assay that uses lung fibroblasts, […], with measurements taken at 24 hours after chemical dosing in a microplate: 96-well plate.BSK_MyoF_CollagenIII is an assay component measured in the BSK_MyoF assay. It measures Collagen III antibody related to regulation of gene expression using ELISA technology.Data from the assay component BSK_MyoF_CollagenIII was analyzed at the endpoint, BSK_MyoF_CollagenIII, in the positive analysis fitting direction relative to DMSO as the negative control and baseline of activity. Using a type of binding reporter, gain or loss-of-signal activity can be used to understand protein changes. To generalize the intended target to other relatable targets, this assay endpoint is annotated to the 'cell adhesion molecules' intended target family, where the subfamily is 'collagen'.
The levels of cell surface (or secreted, indicated by the prefix "s") biomarker endpoints were measured by ELISA. Overt cytotoxicity to cells in confluent adherent cultures (all systems other than the BT system) was assessed by measuring total protein levels using sulforhodamine B (SRB) staining in parallel cultures at the time of biomarker measurements, indicated as SRB endpoints. For proliferation assays for adherent cell types, individual cell types are cultured at sub-confluence and relative cell numbers quantified by SRB staining at time points optimized for each system (48 h: 3C and CASM3C systems; 72 h: BT and HDF3CGF systems; 96 h: SAg system). SRB was performed by staining cells with 0.1% SRB after fixation with 10% TCA and reading wells at 560 nm.Viability and proliferation of PBMC (T cells) was quantified by Alamar Blue reduction for the SAg and BT systems. For PBMC viability (referred to as PBMC Cytotoxicity within the assay endpoint names), cells were plated (75,000/well in a 96-well plate) and then chemical samples added for 1 h before addition of activators, SEB and TSST-1 (20 ng/mL final concentration each). Cells were incubated for 90 h. Then, Alamar Blue (20 uL/well) (Invitrogen, Cat DAL1100) was added for 6 h, and the plates were read with a fluorescence microplate reader at 546/580 nm (excitation/emission). For PBMC proliferation, cells were plated and activated as above but incubated for only 16 h prior to addition of Alamar Blue. Plates were read after 6 h.

SMILES	outcome	AC50
O=C(O)CCC(F)(C(F)(F)F)C(F)(F)F	inactive	–
CCNc1nc(NC(C)(C)C)nc(SC)n1	inactive	–
COC[C@H](C)N(C(=O)CCl)c1c(C)csc1C	inactive	–
O=C(OC1CCCCC1)c1ccccc1C(=O)OC1CCCCC1	–	16.6 µM (active)
NC(=S)Nc1ccccc1	inactive	–
O=S(=O)(c1ccc(Cl)cc1)c1ccc(Cl)cc1	inactive	–
CCCCC(CC)CO[N+](=O)[O-] (stereo unspecified)	inactive	–
OCc1ccco1	inactive	–
Oc1ccc(-c2ccccc2)cc1	–	0.414 µM (active)
COP(=S)(OC)Oc1c(Cl)cc(C)cc1Cl	inactive	–
Nc1cccc2ccccc12	–	14.5 µM (active)
BrCCBr	inactive	–
C(=NC1CCCCC1)=NC1CCCCC1	–	7.83 µM (active)
COc1cc(OC)nc(NC(=O)NS(=O)(=O)c2ncccc2C(=O)N(C)C)n1	inactive	–
CC(C)c1ccc(CO)cc1	inactive	–
CCOP(=S)(OCC)SCCS(=O)(=O)CC	inactive	–
O=[N+]([O-])c1ccc2c3c(cccc13)CC2	inactive	–
CCCCCCCCC(=O)NCc1ccc(O)c(OC)c1	inactive	–

SMILES	outcome	AC50
ClC(Cl)=C(Cl)C(Cl)=C(Cl)Cl	–	3.97 µM (active)
COP(=S)(OC)Oc1cc(Cl)c(Cl)cc1Cl	inactive	–
O=Cc1cccc(Oc2ccccc2)c1	inactive	–
Oc1c(I)cc(I)cc1I	–	3.97 µM (active)
Nc1ncc([N+](=O)[O-])s1	inactive	–
CCSC(C)CC1CC(=O)C(C(CC)=NOC/C=C/Cl)=C(O)C1 (stereo unspecified)	inactive	–
O=C(O)C(F)(F)C(F)(F)C(F)(F)C(F)(F)C(F)(F)C(F)(F)C(F)(F)C(F)(F)C(F)(F)C(F)(F)F	–	2.59 µM (active) and 2.58 µM (active)
COC(=O)c1sccc1S(=O)(=O)NC(=O)Nc1nc(C)nc(OC)n1	inactive	–
COP(=S)(OC)Oc1ccc(Sc2ccc(OP(=S)(OC)OC)cc2)cc1	–	28.6 µM (active)
CC1(C)Cc2cccc(O)c2O1	inactive	–
COP(=S)(OC)Oc1ccc(S(=O)(=O)N(C)C)cc1	inactive	–
CC(=O)C(Cl)C(=O)N(C)C (stereo unspecified)	inactive	–
ClC1=C(Cl)[C@]2(Cl)[C@H]3[C@H]([C@H]4C=C[C@H]3C4)[C@@]1(Cl)C2(Cl)Cl	–	5.43 µM (active)
CCOP(=S)(OCC)Oc1ccc(S(C)=O)cc1 (stereo unspecified)	inactive	–
Nc1ccc(-c2ccc(N)c(Cl)c2)cc1Cl	–	3.17 µM (active)
CC(C)CCCCCCOC(=O)c1ccccc1C(=O)OCCCCCCC(C)C	inactive	–
O=C(O)C(F)(F)C(F)(F)C(F)(F)C(F)(F)C(F)(F)C(F)(F)F	inactive	–
CCOC(=O)/C=C(C)/C=C/C[C@@H](C)CCCC(C)C	–	30.6 µM (active)

From PubChem BioAssay (EPA / NIEHS)
